Reference: the supplement of paper PMC6992640

What was measured:
[1] = tested on: HCI01 (cells of a triple-negative basal-like breast cancer xenograft); assay: cell viability of combination (% of vehicle); higher = less cytotoxic; settings: 1 µM; 72 h; partner dose: 10 nM
Protocol: (§1)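 PDX cells were treated for 72 h with each drug at 1 µM plus carfilzomib (10 nM; 100 nM for WHIM2). Luciferase viability is expressed as percent of vehicle.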

[2] = tested on: UCD52 (cells of a triple-negative basal-like breast cancer xenograft); assay: as above; settings: 1 µM; 72 h; partner dose: 10 nM
Protocol: as §1

Row | SMILES | cell viability of combination [1] | cell viability of combination [2]
1 | Cc1cc(-n2c(=O)[nH]c(=O)n(C)c2=O)ccc1Oc1ccc(SC(F)(F)F)cc1 [Toltrazuril] + CC(C)C[C@H](NC(=O)[C@H](CCc1ccccc1)NC(=O)CN1CCOCC1)C(=O)N[C@@H](Cc1ccccc1)C(=O)N[C@@H](CC(C)C)C(=O)[C@@]1(C)CO1 [Carfilzomib] | 76.4 | 61
2 | Nc1ccn(C2OC(CO)C(O)C2O)c(=O)n1 (stereo not given) [Cytarabine] + CC(C)C[C@H](NC(=O)[C@H](CCc1ccccc1)NC(=O)CN1CCOCC1)C(=O)N[C@@H](Cc1ccccc1)C(=O)N[C@@H](CC(C)C)C(=O)[C@@]1(C)CO1 [Carfilzomib] | 57.8 | 68.3
3 | COC(=O)C12CCC(C)(C)CC1C1C(=O)C=C3C4(C)C=C(C#N)C(=O)C(C)(C)C4CCC3(C)C1(C)CC2 (stereo not given) [Bardoxolone methyl] + CC(C)C[C@H](NC(=O)[C@H](CCc1ccccc1)NC(=O)CN1CCOCC1)C(=O)N[C@@H](Cc1ccccc1)C(=O)N[C@@H](CC(C)C)C(=O)[C@@]1(C)CO1 [Carfilzomib] | 158 | 28.1
4 | CC(NCCCc1cccc(C(F)(F)F)c1)c1cccc2ccccc12.Cl (stereo not given) [Cinacalcet HCl] + CC(C)C[C@H](NC(=O)[C@H](CCc1ccccc1)NC(=O)CN1CCOCC1)C(=O)N[C@@H](Cc1ccccc1)C(=O)N[C@@H](CC(C)C)C(=O)[C@@]1(C)CO1 [Carfilzomib] | 89.6 | 59.9
5 | Cc1ccc(C(=O)N(CCCN)C(c2nc3cc(Cl)ccc3c(=O)n2Cc2ccccc2)C(C)C)cc1 (stereo not given) + CC(C)C[C@H](NC(=O)[C@H](CCc1ccccc1)NC(=O)CN1CCOCC1)C(=O)N[C@@H](Cc1ccccc1)C(=O)N[C@@H](CC(C)C)C(=O)[C@@]1(C)CO1 [Carfilzomib] | 88.6 | 42.9
6 | CC(=O)c1cc2c(o1)C(=O)c1ccccc1C2=O [Napabucasin] + CC(C)C[C@H](NC(=O)[C@H](CCc1ccccc1)NC(=O)CN1CCOCC1)C(=O)N[C@@H](Cc1ccccc1)C(=O)N[C@@H](CC(C)C)C(=O)[C@@]1(C)CO1 [Carfilzomib] | 22.6 | 15.7
7 | CC(O)C(=O)O.CC(O)C(=O)O.CN1CCN(c2ccc3c(c2)NC(=C2C(=O)N=c4cccc(F)c4=C2N)N3)CC1 [Dovitinib Dilactic acid] + CC(C)C[C@H](NC(=O)[C@H](CCc1ccccc1)NC(=O)CN1CCOCC1)C(=O)N[C@@H](Cc1ccccc1)C(=O)N[C@@H](CC(C)C)C(=O)[C@@]1(C)CO1 [Carfilzomib] | 71.2 | 88.8
8 | COc1cc(Nc2ncc(F)c(Nc3ccc4c(n3)N(COP(=O)(O)O)C(=O)C(C)(C)O4)n2)cc(OC)c1OC [Fostamatinib (R788)] + CC(C)C[C@H](NC(=O)[C@H](CCc1ccccc1)NC(=O)CN1CCOCC1)C(=O)N[C@@H](Cc1ccccc1)C(=O)N[C@@H](CC(C)C)C(=O)[C@@]1(C)CO1 [Carfilzomib] | 119 | 64.9
9 | COC(=O)NC(C(=O)NC(Cc1ccccc1)C(O)CN(Cc1ccc(-c2ccccn2)cc1)NC(=O)C(NC(=O)OC)C(C)(C)C)C(C)(C)C (stereo not given) [Atazanavir] + CC(C)C[C@H](NC(=O)[C@H](CCc1ccccc1)NC(=O)CN1CCOCC1)C(=O)N[C@@H](Cc1ccccc1)C(=O)N[C@@H](CC(C)C)C(=O)[C@@]1(C)CO1 [Carfilzomib] | 79.8 | 63.2
10 | CC1(COc2ccc3c(c2)ncn3-c2ccc3cccc(N4CCC(N)CC4)c3n2)COC1 + CC(C)C[C@H](NC(=O)[C@H](CCc1ccccc1)NC(=O)CN1CCOCC1)C(=O)N[C@@H](Cc1ccccc1)C(=O)N[C@@H](CC(C)C)C(=O)[C@@]1(C)CO1 [Carfilzomib] | 102 | 135
11 | CCOC(=O)c1c(CSc2ccccc2)n(C)c2cc(Br)c(O)c(CN(C)C)c12.Cl [Arbidol HCl] + CC(C)C[C@H](NC(=O)[C@H](CCc1ccccc1)NC(=O)CN1CCOCC1)C(=O)N[C@@H](Cc1ccccc1)C(=O)N[C@@H](CC(C)C)C(=O)[C@@]1(C)CO1 [Carfilzomib] | 76.6 | 58.5
12 | Cc1nc(NC(=O)N2CCCC2C(N)=O)sc1-c1ccnc(C(C)(C)C(F)(F)F)c1 (stereo not given) + CC(C)C[C@H](NC(=O)[C@H](CCc1ccccc1)NC(=O)CN1CCOCC1)C(=O)N[C@@H](Cc1ccccc1)C(=O)N[C@@H](CC(C)C)C(=O)[C@@]1(C)CO1 [Carfilzomib] | 62.6 | 42.3
13 | CCN(CC)CCNC(=O)c1c(C)[nH]c(C=C2C(=O)Nc3ccc(F)cc32)c1C.O=C(O)CC(O)C(=O)O [Sunitinib malate] + CC(C)C[C@H](NC(=O)[C@H](CCc1ccccc1)NC(=O)CN1CCOCC1)C(=O)N[C@@H](Cc1ccccc1)C(=O)N[C@@H](CC(C)C)C(=O)[C@@]1(C)CO1 [Carfilzomib] | 67.2 | 61.5
14 | CCCCCCCCOc1ccccc1C(=O)Nc1ccc(C(=O)OCC[N+](C)(CC)CC)cc1.[Br-] [Otilonium Bromide] + CC(C)C[C@H](NC(=O)[C@H](CCc1ccccc1)NC(=O)CN1CCOCC1)C(=O)N[C@@H](Cc1ccccc1)C(=O)N[C@@H](CC(C)C)C(=O)[C@@]1(C)CO1 [Carfilzomib] | 81.5 | 67
15 | COc1cc2nccc(Oc3ccc(NC(=O)C4(C(=O)Nc5ccc(F)cc5)CC4)cc3)c2cc1OC.O=C(O)CC(O)C(=O)O [Cabozantinib malate (XL184)] + CC(C)C[C@H](NC(=O)[C@H](CCc1ccccc1)NC(=O)CN1CCOCC1)C(=O)N[C@@H](Cc1ccccc1)C(=O)N[C@@H](CC(C)C)C(=O)[C@@]1(C)CO1 [Carfilzomib] | 77 | 57.2
16 | COc1cc(C(=O)NS(=O)(=O)c2ccccc2C)ccc1Cc1cn(C)c2ccc(NC(=O)OC3CCCC3)cc12 [Zafirlukast] + CC(C)C[C@H](NC(=O)[C@H](CCc1ccccc1)NC(=O)CN1CCOCC1)C(=O)N[C@@H](Cc1ccccc1)C(=O)N[C@@H](CC(C)C)C(=O)[C@@]1(C)CO1 [Carfilzomib] | 83.2 | 65
17 | CC(C)c1nc(N(C)S(C)(=O)=O)nc(-c2ccc(F)cc2)c1C=CC(O)CC(O)CC(=O)[O-].CC(C)c1nc(N(C)S(C)(=O)=O)nc(-c2ccc(F)cc2)c1C=CC(O)CC(O)CC(=O)[O-].[Ca+2] (stereo not given) [Rosuvastatin Calcium] + CC(C)C[C@H](NC(=O)[C@H](CCc1ccccc1)NC(=O)CN1CCOCC1)C(=O)N[C@@H](Cc1ccccc1)C(=O)N[C@@H](CC(C)C)C(=O)[C@@]1(C)CO1 [Carfilzomib] | 80.8 | 67.7
18 | C#Cc1cccc(Nc2ncnc3cc(OCCOC)c(OCCOC)cc23)c1.Cl [Erlotinib Hydrochloride] + CC(C)C[C@H](NC(=O)[C@H](CCc1ccccc1)NC(=O)CN1CCOCC1)C(=O)N[C@@H](Cc1ccccc1)C(=O)N[C@@H](CC(C)C)C(=O)[C@@]1(C)CO1 [Carfilzomib] | 62.6 | 57.4
19 | CC(C)c1nc(CN(C)C(=O)NC(C(=O)NC(Cc2ccccc2)CC(O)C(Cc2ccccc2)NC(=O)OCc2cncs2)C(C)C)cs1 (stereo not given) [Ritonavir] + CC(C)C[C@H](NC(=O)[C@H](CCc1ccccc1)NC(=O)CN1CCOCC1)C(=O)N[C@@H](Cc1ccccc1)C(=O)N[C@@H](CC(C)C)C(=O)[C@@]1(C)CO1 [Carfilzomib] | 73 | 65.6
20 | Cl.Nc1ccn(C2OC(CO)C(O)C2O)c(=O)n1 (stereo not given) [Cytarabine hydrochloride] + CC(C)C[C@H](NC(=O)[C@H](CCc1ccccc1)NC(=O)CN1CCOCC1)C(=O)N[C@@H](Cc1ccccc1)C(=O)N[C@@H](CC(C)C)C(=O)[C@@]1(C)CO1 [Carfilzomib] | 65.5 | 77.1
21 | CNC1CCC(c2ccc(Cl)c(Cl)c2)c2ccccc21.Cl (stereo not given) [Sertraline HCl] + CC(C)C[C@H](NC(=O)[C@H](CCc1ccccc1)NC(=O)CN1CCOCC1)C(=O)N[C@@H](Cc1ccccc1)C(=O)N[C@@H](CC(C)C)C(=O)[C@@]1(C)CO1 [Carfilzomib] | 72.1 | 61.1
22 | CCN1CCN(Cc2ccc(Nc3ncc(F)c(-c4cc(F)c5nc(C)n(C(C)C)c5c4)n3)nc2)CC1.CS(=O)(=O)O + CC(C)C[C@H](NC(=O)[C@H](CCc1ccccc1)NC(=O)CN1CCOCC1)C(=O)N[C@@H](Cc1ccccc1)C(=O)N[C@@H](CC(C)C)C(=O)[C@@]1(C)CO1 [Carfilzomib] | 62.7 | 64.9
23 | CCCSc1nc(NC2CC2c2ccc(F)c(F)c2)c2nnn(C3CC(OCCO)C(O)C3O)c2n1 (stereo not given) [Ticagrelor] + CC(C)C[C@H](NC(=O)[C@H](CCc1ccccc1)NC(=O)CN1CCOCC1)C(=O)N[C@@H](Cc1ccccc1)C(=O)N[C@@H](CC(C)C)C(=O)[C@@]1(C)CO1 [Carfilzomib] | 95.1 | 54.3
24 | CCOc1cc2ncc(C#N)c(Nc3ccc(F)c(Cl)c3)c2cc1NC(=O)C=CCN(C)C [Pelitinib (EKB-569)] + CC(C)C[C@H](NC(=O)[C@H](CCc1ccccc1)NC(=O)CN1CCOCC1)C(=O)N[C@@H](Cc1ccccc1)C(=O)N[C@@H](CC(C)C)C(=O)[C@@]1(C)CO1 [Carfilzomib] | 140 | 40.8
25 | COc1ccc(C[C@H](N)C(=O)N[C@@H]2[C@H](O)[C@H](n3cnc4c(N(C)C)ncnc43)O[C@@H]2CO)cc1.Cl.Cl [Puromycin dihydrochloride] + CC(C)C[C@H](NC(=O)[C@H](CCc1ccccc1)NC(=O)CN1CCOCC1)C(=O)N[C@@H](Cc1ccccc1)C(=O)N[C@@H](CC(C)C)C(=O)[C@@]1(C)CO1 [Carfilzomib] | 76.4 | 13.8
26 | Clc1ccc(C(Cn2ccnc2)OCc2ccsc2Cl)c(Cl)c1 (stereo not given) [Tioconazole] + CC(C)C[C@H](NC(=O)[C@H](CCc1ccccc1)NC(=O)CN1CCOCC1)C(=O)N[C@@H](Cc1ccccc1)C(=O)N[C@@H](CC(C)C)C(=O)[C@@]1(C)CO1 [Carfilzomib] | 88.4 | 62.5
27 | CCOC(=O)C1=C(COCCN)NC(C)=C(C(=O)OC)C1c1ccccc1Cl.O=S(=O)(O)c1ccccc1 (stereo not given) [Amlodipine Besylate] + CC(C)C[C@H](NC(=O)[C@H](CCc1ccccc1)NC(=O)CN1CCOCC1)C(=O)N[C@@H](Cc1ccccc1)C(=O)N[C@@H](CC(C)C)C(=O)[C@@]1(C)CO1 [Carfilzomib] | 97.1 | 64.8
28 | Cl.Cl.Fc1ccc(C(c2ccc(F)cc2)N2CCN(CC=Cc3ccccc3)CC2)cc1 [Flunarizine 2HCl] + CC(C)C[C@H](NC(=O)[C@H](CCc1ccccc1)NC(=O)CN1CCOCC1)C(=O)N[C@@H](Cc1ccccc1)C(=O)N[C@@H](CC(C)C)C(=O)[C@@]1(C)CO1 [Carfilzomib] | 103 | 61.1
29 | C=C1C(=CC=C2CCCC3(C)C2CCC3C(C)CCCC(C)C)CC(O)CC1O (stereo not given) [Alfacalcidol] + CC(C)C[C@H](NC(=O)[C@H](CCc1ccccc1)NC(=O)CN1CCOCC1)C(=O)N[C@@H](Cc1ccccc1)C(=O)N[C@@H](CC(C)C)C(=O)[C@@]1(C)CO1 [Carfilzomib] | 55.4 | 41
30 | CCc1c(Cl)c(O)c(Cl)c(O)c1C(=O)OC1C(C)OC(OCC2=CC=CCC(O)C(C)=CC(CC)C(OC3OC(C)(C)C(OC(=O)C(C)C)C(O)C3O)C(C)=CC(C)=CCC(C(C)O)OC2=O)C(OC)C1O (stereo not given) [Fidaxomicin] + CC(C)C[C@H](NC(=O)[C@H](CCc1ccccc1)NC(=O)CN1CCOCC1)C(=O)N[C@@H](Cc1ccccc1)C(=O)N[C@@H](CC(C)C)C(=O)[C@@]1(C)CO1 [Carfilzomib] | 92.5 | 62.7
